Bioassay records from PubChem BioAssay.
In the library only some 2.4% were active in any assay of this set; here they are far more common.
Pol eta inh-1: inhibitors of human DNA polymerase eta | Q9Y253 | recombinant Pol eta, fluorescent DNA replication assay | Potency, µM (series often up to 114 µM), actives largely listed as inhibitors | 390,000 compounds, 1.2% hits | AID 588591
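Pol eta at 10 nM preincubated with compounds 15 min at room temperature; reaction started with fluorescent substrate (50 nM final) and read kinetically at 0 and 10 min.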
KAT2A inh: inhibitors of human GCN5L2 histone acetyltransferase. 390,000 compounds, 0.21% hits. Q92830. GCN5L2 HAT assay, ThioGlo1 CoA-SH fluorescence. AID 504327. Potency, µM (highest dose often 58.9 µM), usual class: inhibitors
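Compounds, pin-transferred from DMSO stocks, meet 20nM GCN5L2 for 15 min before the reaction begins with H3(1-25) peptide (75uM) and acetyl-CoA (70uM). Thiol-reactive ThioGlo1 reports CoA release over 20 min at room temperature.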
GLS inhibitor: inhibitors of human glutaminase (GLS) | O94925 | GLS enzymatic activity, qHTS titration | Potency, µM (highest dose often 45.5 µM), most hits filed as inhibitors | 410,000 compounds, 0.21% hits | AID 624170
Target sequence (O94925 whole entry, looked up): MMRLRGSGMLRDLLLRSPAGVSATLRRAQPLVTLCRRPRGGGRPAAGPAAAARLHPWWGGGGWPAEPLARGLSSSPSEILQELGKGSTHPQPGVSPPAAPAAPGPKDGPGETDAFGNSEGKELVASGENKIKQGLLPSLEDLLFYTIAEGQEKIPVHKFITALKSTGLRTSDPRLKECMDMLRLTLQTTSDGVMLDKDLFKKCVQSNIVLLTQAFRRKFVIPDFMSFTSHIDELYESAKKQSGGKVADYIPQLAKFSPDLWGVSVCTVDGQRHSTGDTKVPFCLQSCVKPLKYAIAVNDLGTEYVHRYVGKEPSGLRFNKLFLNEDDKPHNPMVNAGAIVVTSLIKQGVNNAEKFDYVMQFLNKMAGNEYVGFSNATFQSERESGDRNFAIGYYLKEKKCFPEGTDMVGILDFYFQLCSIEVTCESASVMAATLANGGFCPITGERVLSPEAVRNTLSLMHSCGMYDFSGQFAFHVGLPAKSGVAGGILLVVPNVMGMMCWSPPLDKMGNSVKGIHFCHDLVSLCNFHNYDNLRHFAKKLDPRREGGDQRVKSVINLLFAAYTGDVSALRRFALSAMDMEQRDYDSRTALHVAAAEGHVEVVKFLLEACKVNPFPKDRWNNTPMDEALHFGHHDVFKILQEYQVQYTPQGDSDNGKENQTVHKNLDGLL
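hKGA in 45 mM KH2PO4 pH 8.2, 0.02% Tween-20 with pin-transferred compounds; 1 mM L-glutamine (stock) plus glutamate oxidase/HRP/Amplex Red coupling added. Fluorescence read initially and after 30 min at RT.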
Pol kappa inh-1: blocks human DNA polymerase kappa activity; Q9UBT6; purified Pol kappa, fluorescent DNA synthesis assay, 10 min; Potency, µM (doses to about 107 µM), actives largely listed as inhibitors; 400,000 compounds, 0.53% hits
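Inhibition of 10 nM Pol kappa is measured by a fluorescent read-out at 0 and 10 min following addition of 50 nM substrate (final), with a 15-min room-temperature compound preincubation.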
Pol iota inh: inhibitors of human DNA polymerase iota; Q9UNA4; Pol iota fluorescent replication assay, 10 min; Potency, µM (titrated, usually from 115 µM), usual class: inhibitors; 390,000 compounds, 1% hits
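Fluorescent replication assay read twice, at 0 min and 10 min after adding 50 nM (final) substrate. Enzyme (10 nM) and compounds were first incubated 15 min at room temperature; enzyme-free buffer wells were negative controls.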
POLB inh: DNA polymerase beta (human) inhibition; P06746; Pol beta primer extension/strand displacement, fluorescence kinetic; Potency, µM (top dose mostly 114 µM), hits mostly inhibitors; 340,000 compounds, 1.3% hits; AID 485314
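Kinetic readout of DNA synthesis with strand displacement by Pol beta. Compound and 10 nM enzyme sit 15 min at room temperature; 50 nM substrate starts the reaction, read immediately and at 10 min.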
BAZ2B inh: confirmation of human BAZ2B bromodomain inhibitors. 25 compounds, 100% hits. shares compounds with Pol kappa inh-1. Potency, µM, actives largely listed as inhibitors. AID 588809. AlphaScreen BAZ2B / biotin-H3K14Ac peptide displacement; calls by dose curve
BAZ2B bead ctr: AlphaScreen signal interference, BAZ2B hit counter-screen. shares compounds with Pol kappa inh-1. AlphaScreen biotin-His6 peptide bead counterscreen, signal decrease. Potency, µM (highest dose often 57.1 µM), actives largely listed as inhibitors. 25 tested, under 10 active;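 active = clear concentration-dependent signal drop in the bead assay lacking the target, so a primary-screen artifact; inconclusive = weak, partial or single-dose response; inactive = no response, so a real primary hit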
PGK validate: blocks T. brucei phosphoglycerate kinase; shares compounds with Pol kappa inh-1; TbPGK coupled GAPDH assay, Kinase-Glo luminescence; Potency, µM (top dose mostly 57.5 µM), hits mostly inhibitors; 500 compounds, 79% hits; also: nearly all actives have a fitted effect of over 65% in size
POLI cherry-pick: Confirm cherry-picked inhibitors of human polymerase iota. shares compounds with Pol kappa inh-1. Pol iota primer extension, TAMRA/BHQ fluorescence. Potency, µM, hits mostly inhibitors. 1,500 compounds, 77% hits
Pol kappa inh-2: Pol kappa (human) inhibition, cherry-pick confirmation. shares compounds with Pol eta inh-1. purified Pol-kappa, fluorescent strand-displacement substrate. Potency, µM, actives largely listed as inhibitors. 920 compounds, 76% hits
Pol eta inh-2: confirmation of human DNA polymerase eta inhibitors; shares compounds with Pol eta inh-1; Pol eta primer extension, TAMRA/BHQ fluorescence, 10 min; Potency, µM, actives largely listed as inhibitors; 2,600 compounds, 64% hits; AID 720502
A number is an active result; ! = repeats disagree; [ ] = another dose, or the depositor's remark. Unless noted, calls follow the shape of the dose curve; as a rule, active = well fitted curve in the direction sought with a large enough effect; inconclusive = small, poorly fitted or top-dose-only effect, or another doubt; inactive = no such curve, though single readings can be large; an effect the other way counts as inactive or inconclusive.

What do the screens show for `Cc1cccc(C(=O)Nc2nnc(SCC(=O)NCc3ccco3)s2)c1`?
Pol eta inh-1: inactive; GLS inhibitor: inactive; Pol kappa inh-1: inactive; Pol iota inh: inactive

What do the screens show for `Cc1ccc(N2C(=O)NC(=O)/C(=C\c3cc(C)n(-c4sc5c(c4C#N)CCCC5)c3C)C2=O)cc1`?
Pol eta inh-1: 20µM; KAT2A inh: inactive; GLS inhibitor: inconclusive; Pol kappa inh-1: inactive; Pol iota inh: inconclusive; POLB inh: inconclusive; POLI cherry-pick: 67; Pol eta inh-2: 19

Results for COc1ccc(NS(=O)(=O)c2cc(N=Nc3c(O)[nH]c(=O)[nH]c3=O)ccc2Cl)cc1 ?
Pol eta inh-1: inactive; KAT2A inh: inactive; GLS inhibitor: inactive; Pol kappa inh-1: inactive; Pol iota inh: inactive

How did CCC1(O)C(=O)OCc2c1cc1n(c2=O)Cc2cc3cc(O)ccc3nc2-1 (stereo not drawn) do in these assays?
Pol eta inh-1: 17.8µM; GLS inhibitor: inconclusive; Pol kappa inh-1: inconclusive; Pol iota inh: 22.4µM; Pol eta inh-2: 75.7

What do the screens show for `CC[C@@H]1/C=C/C=C/C[C@H](C)[C@@H](O)[C@](C)(O)C(=O)[C@H](C)[C@@H](O)[C@H](C)C(=O)[C@H](C)[C@@H](O)[C@H](C)/C=C/C(=O)O[C@H]2[C@@H](C)[C@@H](CC1)O[C@@]1(CC[C@@H](C)[C@@H](C[C@H](C)O)O1)[C@@H]2C`?
KAT2A inh: inactive; Pol kappa inh-1: inactive[19.4 µM]

How did Cc1cc(NC(=O)c2cc(-c3cccc(Cl)c3)on2)nn1Cc1ccc(Cl)cc1 do in these assays?
Pol eta inh-1: inactive; KAT2A inh: inactive; GLS inhibitor: inactive; Pol kappa inh-1: inactive; Pol iota inh: inactive; POLB inh: inactive

What do the screens show for `COc1cccc(N2C(=O)/C(=C/c3ccc(C)o3)C(=O)NC2=S)c1`?
Pol eta inh-1: 12.6µM; KAT2A inh: inactive; GLS inhibitor: inconclusive; Pol kappa inh-1: inactive; Pol iota inh: inconclusive; POLB inh: 44.7µM; Pol kappa inh-2: 29.9; Pol eta inh-2: 60.1

What do the screens show for `Cc1cc(/C=C2\C(=O)NC(=O)N(c3ccc(Br)cc3)C2=O)c(C)n1-c1cc(C(=O)O)cc(C(=O)O)c1`?
Pol eta inh-1: 2.51µM; KAT2A inh: inactive; GLS inhibitor: 10µM; Pol kappa inh-1: 2.82µM; Pol iota inh: inconclusive; POLB inh: 28.2µM; PGK validate: inconclusive; POLI cherry-pick: 21.2; Pol kappa inh-2: 2.99; Pol eta inh-2: 12

Results for Cc1cc(/C=C2\C(=O)NC(=O)N(c3cccc(F)c3)C2=O)c(C)n1-c1cc(C(=O)O)cc(C(=O)O)c1 ?
Pol eta inh-1: 10µM; KAT2A inh: inactive; GLS inhibitor: inactive; Pol kappa inh-1: 50.1µM; Pol iota inh: 15.8µM; POLB inh: 22.4µM; POLI cherry-pick: inconclusive; Pol eta inh-2: 21.3

How did C=CCN1C(=O)NC(=O)/C(=C/c2cnc(SC)nc2)C1=O do in these assays?
Pol eta inh-1: inactive; KAT2A inh: inactive; GLS inhibitor: inactive; Pol kappa inh-1: inactive; Pol iota inh: inactive; POLB inh: inactive

How did CN(C)[C@@H]1C(=O)C(C(N)=O)=C(O)[C@@]2(O)C(=O)C3=C(O)c4c(O)cccc4[C@@](C)(O)[C@H]3[C@H](O)[C@@H]12 do in these assays?
Pol eta inh-1: 3.98µM; KAT2A inh: 28.2µM!; GLS inhibitor: 7.08µM; Pol kappa inh-1: 2.82µM; Pol iota inh: inconclusive; POLB inh: 2.82µM; POLI cherry-pick: 9.47; Pol kappa inh-2: 8.44; Pol eta inh-2: 26.9

Results for O=C1NC(=S)NC(=O)C1=Cc1cccn1-c1ccc(O)cc1 ?
Pol eta inh-1: 3.55µM; KAT2A inh: inconclusive; GLS inhibitor: inactive; Pol kappa inh-1: 17.8µM; Pol iota inh: 2.24µM; POLB inh: 25.1µM; PGK validate: 16.3µM; POLI cherry-pick: 7.52; Pol eta inh-2: 6.01

What do the screens show for `C[C@H](CCC(=O)O)[C@H]1CC[C@@H]2[C@H]3[C@@H](CC[C@@]21C)[C@]1(C)CC[C@H](O)C[C@@H]1C[C@@H]3O`?
KAT2A inh: inactive; Pol kappa inh-1: inactive[12 µM]

How did CC1Cc2ccccc2N1C(=O)COC(=O)c1ccc(Cl)nc1 (stereo not drawn) do in these assays?
Pol eta inh-1: inactive; KAT2A inh: inactive; GLS inhibitor: inactive; Pol kappa inh-1: inactive; Pol iota inh: inactive; POLB inh: inactive

What do the screens show for `O=C(O)Cc1ccc(-n2cccc2)cc1`?
Pol eta inh-1: 3.55µM; KAT2A inh: inconclusive; GLS inhibitor: inactive; Pol kappa inh-1: 44.7µM; Pol iota inh: 12.6µM; POLB inh: 4.47µM; BAZ2B inh: 25.1; BAZ2B bead ctr: inconclusive; POLI cherry-pick: 11.9; Pol eta inh-2: 7.57

Results for CCC(=O)O[C@@](Cc1ccccc1)(c1ccccc1)[C@H](C)CN(C)C ?
GLS inhibitor: inactive

Results for CCOc1ccc(-n2c(-c3cccs3)nc3ccccc3c2=O)cc1 ?
Pol eta inh-1: inactive; KAT2A inh: inactive; GLS inhibitor: inactive; Pol kappa inh-1: inactive; Pol iota inh: inconclusive; POLB inh: inactive

What do the screens show for `Cc1cc(/C=C2\C(=O)NC(=O)N(c3ccc(Cl)cc3)C2=O)c(C)n1-c1cccc(C(=O)O)c1`?
Pol eta inh-1: 20µM; KAT2A inh: inactive; GLS inhibitor: inconclusive; Pol kappa inh-1: inactive; Pol iota inh: 17.8µM; POLB inh: inconclusive; POLI cherry-pick: 59.7; Pol kappa inh-2: 16.8; Pol eta inh-2: 6.75

Results for CCCC(=O)NC(Oc1ccc(OC)cc1)C(Cl)(Cl)Cl (stereo not drawn) ?
Pol eta inh-1: inactive; KAT2A inh: inactive; GLS inhibitor: inactive; Pol kappa inh-1: inactive; Pol iota inh: inactive; POLB inh: inactive

What do the screens show for `CCCC(Cn1cncn1)c1ccc(Cl)cc1Cl` (stereo not drawn)?
KAT2A inh: inactive; Pol kappa inh-1: inactive
